A short description of test [1]: qHTS of pediatric cancer cell lines to identify multiple opportunities for drug repurposing: Primary screen for Rh18 cells (AID 1347102). Note: nearly all actives have a fitted effect of over 65% in size. Note: potency is the fitted concentration of half-maximal effect. The method, boiled down:
(§1)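 Cells (500-1,000/well) in growth media were settled 5 h at 37 degrees C, then given compounds for 48 h. Viability was read as CellTiter-Glo luminescence. Primary runs used MIPE at 11 points (0.78 nM-46 µM) and NPC at 8 points (0.59 nM-46 µM); follow-ups used 11 points.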
(In general: qHTS replaces the single test concentration by a dilution series.)

The nature of test [2]: qHTS of pediatric cancer cell lines to identify multiple opportunities for drug repurposing: Primary screen for OHS-50 cells (AID 1347103). Note: nearly all actives have a fitted effect of over 40% in size. Note: potency is the fitted concentration of half-maximal effect. The procedure, abridged:
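Cells (500-1,000/well) rested 5 h, then received compounds for 48 h; metabolically active cells were measured by CellTiter-Glo luminescence. Final concentrations spanned up to 46 µM (MIPE, 11-point) or 0.59 nM-46 µM (NPC, 8-point) in primary screens, 11-point in follow-ups.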

Test [3] can be described thus: qHTS of pediatric cancer cell lines to identify multiple opportunities for drug repurposing: Primary screen for RD cells (AID 1347104). Note: nearly all actives have a fitted effect of over 55% in size. Note: potency is the fitted concentration of half-maximal effect. The method, boiled down: (§2)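 Cells seeded at 500-1,000 cells/well in growth media, rested 5 hours at 37 degrees C, 5% CO2, then dosed; MIPE compounds at 11-point (from 0.78 nM) and NPC at 8-point (from 0.59 nM) final concentrations. Viability by CellTiter-Glo luminescence after 48 hours.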

Test [4] in a line: qHTS of pediatric cancer cell lines to identify multiple opportunities for drug repurposing: Primary screen for MG 63 (6-TG R) cells (AID 1347105). Note: nearly all actives have a fitted effect of over 50% in size. Note: potency is the fitted concentration of half-maximal effect. The method, boiled down:
as §2

The nature of test [5]: qHTS of pediatric cancer cell lines to identify multiple opportunities for drug repurposing: Primary screen for control Hh wild type fibroblast cells (AID 1347106).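 Note: series mostly up to about 46 µM; a drop in luminescence marks cytotoxicity and a rise apparent proliferation; nearly all actives have a fitted effect of over 55% in size.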 The procedure, abridged:
as §1

A short description of test [6]: qHTS of pediatric cancer cell lines to identify multiple opportunities for drug repurposing: Primary screen for Rh30 cells (AID 1347107). Note: series mostly up to about 46 µM; nearly all actives have a fitted effect of over 75% in size. The procedure, abridged:
as §1

Test [7] can be described thus: qHTS of pediatric cancer cell lines to identify multiple opportunities for drug repurposing: Primary screen for Rh41 cells (AID 1347108).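 Note: series mostly up to about 46 µM; luminescence drop marks cytotoxic hits; nearly all actives have a fitted effect of over 70% in size.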 The method, boiled down: as §2
The nature of test [8]: qHTS of pediatric cancer cell lines to identify multiple opportunities for drug repurposing: Confirmatory screen for LAN-5 cells (AID 1347113). Note: nearly all actives have a fitted effect of over 65% in size. The procedure, abridged:
as §1

Test [9] in a line: qHTS of pediatric cancer cell lines to identify multiple opportunities for drug repurposing: Confirmatory screen for DAOY cells (AID 1347114). Note: nearly all actives have a fitted effect of over 65% in size. Note: potency is the fitted concentration of half-maximal effect. The method, boiled down:
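Viability measured as metabolically active cells via CellTiter-Glo luminescence following 48 hours of compound exposure, 11-point dilutions in confirmatory testing. 500-1,000 cells/well plated 5 hours before dosing; controls were DMSO and 2.3 µM bortezomib.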

Test [10] is described as follows: qHTS of pediatric cancer cell lines to identify multiple opportunities for drug repurposing: Confirmatory screen for TC32 cells (AID 1347118).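 Note: cells exposed to compound for 48 h before the read; nearly all actives have a fitted effect of over 65% in size.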 Note: potency is the fitted concentration of half-maximal effect. The method, boiled down: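 Luminescent ATP read-out (CellTiter-Glo) of metabolically active TC32 cells after 48 h exposure. Concentration-response curves came from 11-point (MIPE, 0.78 nM–46 µM) or 8-point (NPC, 0.59 nM–46 µM) primary titrations; follow-up used 11 points.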

The nature of test [11]: qHTS of pediatric cancer cell lines to identify multiple opportunities for drug repurposing: Confirmatory screen for MG 63 (6-TG R) cells (AID 1347119). Note: nearly all actives have a fitted effect of over 55% in size. The procedure, abridged: as §1
Test [12] in a line: qHTS of pediatric cancer cell lines to identify multiple opportunities for drug repurposing: Confirmatory screen for control Hh wild type fibroblast cells (AID 1347121). Note: nearly all actives have a fitted effect of over 70% in size. The procedure, abridged:
as §1

Test [13] in a line: qHTS of pediatric cancer cell lines to identify multiple opportunities for drug repurposing: Confirmatory screen for RD cells (AID 1347124). The method, boiled down:
as §1

The nature of test [14]: qHTS of pediatric cancer cell lines to identify multiple opportunities for drug repurposing: Confirmatory screen for Rh18 cells (AID 1347125). Note: nearly all actives have a fitted effect of over 55% in size. The method, boiled down: as §1
A short description of test [15]: qHTS of pediatric cancer cell lines to identify multiple opportunities for drug repurposing: Confirmatory screen for NB1643 cells (AID 1347109). Note: nearly all actives have a fitted effect of over 45% in size. Note: potency is the fitted concentration of half-maximal effect. The method, boiled down: as §1
Test [16] is described as follows: qHTS of pediatric cancer cell lines to identify multiple opportunities for drug repurposing: Confirmatory screen for BT-12 cells (AID 1347112). Note: nearly all actives have a fitted effect of over 55% in size. The method, boiled down: as §1
A short description of test [17]: qHTS of pediatric cancer cell lines to identify multiple opportunities for drug repurposing: Confirmatory screen for NB-EBc1 cells (AID 1347115).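 Note: cells exposed to compound for 48 h before the viability read; nearly all actives have a fitted effect of over 45% in size.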 The procedure, abridged: as §1
Test [18] can be described thus: qHTS of pediatric cancer cell lines to identify multiple opportunities for drug repurposing: Confirmatory screen for BT-37 cells (AID 1347117). Note: nearly all actives have a fitted effect of over 55% in size. The procedure, abridged:
as §1

A short description of test [19]: qHTS of pediatric cancer cell lines to identify multiple opportunities for drug repurposing: Confirmatory screen for Rh41 cells (AID 1347123).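 Note: 48 h compound exposure; nearly all actives have a fitted effect of over 60% in size.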 Note: potency is the fitted concentration of half-maximal effect. The method, boiled down: as §1
The nature of test [20]: qHTS of pediatric cancer cell lines to identify multiple opportunities for drug repurposing: Confirmatory screen for U-2 OS cells (AID 1347122). Note: nearly all actives have a fitted effect of over 65% in size. The procedure, abridged: as §1

SMILES strings stand for the structures. Several values for one entry are separate records, joined by “and”; a condition that tells them apart may be missing. Equal values may be shown once. Inconclusive results are not listed. Activity calls are given as the source filed them. Calls come from the whole dose curve; as a rule, active = well fitted curve in the direction sought with a large enough effect; inconclusive = small, poorly fitted or top-dose-only effect, or another doubt; inactive = no such curve, though single readings can be large; an effect the other way counts as inactive or inconclusive.

With `COc1ccc2c(c1)c(CC(=O)O)c(C)n2C(=O)c1ccc(Cl)cc1`, the Potency result in test [1], in test [2], in test [3], in [4], in test [5] and in test [7] was “inactive” throughout. Besides, the compound was classed as inactive in test [6].

`CNCCCC12CCC(c3ccccc31)c1ccccc12`: the Potency in test [1] is 18.8 µM (active) and 18.7 µM (active); in test [2] it was 27.6 µM (active) and 24.3 µM (active); in test [3] it was 29.6 µM (active); in test [4], 16.8 µM (active). In addition, the Potency entry in test [5] is “inactive”. Moreover, the call in [6] was inactive.

In the case of `NC(CO)C(=O)NNCc1ccc(O)c(O)c1O` (stereo unspecified), the Potency entry in [1], in [2], in [4] and in [5] was “inactive” each time.

As for `CN(Cc1cnc2nc(N)nc(N)c2n1)c1ccc(C(=O)N[C@@H](CCC(=O)O)C(=O)O)cc1`, the Potency result in test [1], in [4], in [5], in [8], in test [11] and in test [12] was “inactive” each time. Moreover, the Potency entry in [14] was “inactive”. In addition, the Potency in [2] was 9.8 nM (active); in test [3], 0.0106 µM (active); in test [9], 117 nM (active); in test [10] it was 36.9 nM (active); in [13], 82.7 nM (active). Also, the compound was called inactive in test [6].

In the case of `Cc1cn([C@H]2C=C[C@@H](CO)O2)c(=O)[nH]c1=O`, the Potency result in test [1], in [2], in test [3], in test [4], in test [5] and in [7] was “inactive” throughout. Also, the compound was classed as inactive in test [6].

With `Cc1cc(C(C)(C)C)c(O)c(C)c1CC1=NCCN1`, the Potency result in [1], in [2], in test [4] and in [5] was “inactive” throughout. In test [6], the outcome was inactive.

For the compound `COc1ccccc1N1CCN(CC(O)COc2cccc3ccccc23)CC1` (stereo unspecified), the Potency entry in test [1], in [3], in test [4] and in test [5] was “inactive” throughout. The Potency in test [2] is 15500 nM (active). For the same compound, the outcome in test [6] was inactive.

For the compound `CC(C)Cc1ccc(C(C)C(=O)O)cc1` (stereo unspecified), the Potency result in test [1], in test [2], in test [3], in test [4], in [5] and in test [15] was “inactive” each time. For the same compound, the Potency result in test [16], in test [17], in test [18], in test [11], in test [12] and in test [14] was “inactive” each time. Further, in test [6], the result was inactive. For the same compound, the Potency in test [9] was 3690 nM (active); in test [10], 3690 nM (active); in test [19], 4.65 µM (active); in [13], 1310 nM (active).

As for `Clc1ccc2nsnc2c1NC1=NCCN1`, the Potency result in test [1], in test [2], in test [3], in [4], in test [5] and in test [7] was “inactive” each time. In addition, the Potency result in test [8], in [9], in test [17], in test [10], in test [11] and in [12] was “inactive” throughout. The Potency result in test [20], in test [19] and in [14] was “inactive” each time. Besides, the result in test [6] was inactive. In test [15], the Potency was 26.1 µM (active).

`CC(C)(C)C(=O)Oc1ccc(S(=O)(=O)Nc2ccccc2C(=O)NCC(=O)O)cc1`: the Potency entry in test [1], in test [2], in test [3], in [4] and in [5] was “inactive” throughout. Further, the outcome in test [6] was inactive.

`CN(CCOc1ccc(NS(C)(=O)=O)cc1)CCc1ccc(NS(C)(=O)=O)cc1`: the Potency entry in test [1], in [2], in [3], in [4] and in test [5] was “inactive” throughout. The compound was classed as inactive in [6].

On to `NS(=O)(=O)c1cc2c(cc1Cl)NCNS2(=O)=O`, for which the Potency result in test [1], in [2], in [3], in [4] and in test [5] was “inactive” each time. Besides, the result in test [6] was inactive.

As to `C[C@H]1c2cccc(O)c2C(O)=C2C(=O)[C@]3(O)C(O)=C(C(N)=O)C(=O)[C@@H](N(C)C)[C@@H]3[C@@H](O)[C@@H]21`, the Potency entry in [1], in [2], in [3], in [4] and in test [5] was “inactive” in each case.

On to `CN(C)c1nc(N(C)C)nc(N(C)C)n1`, for which the Potency entry in [1], in [2], in [3], in [4], in test [5] and in test [7] was “inactive” throughout.

As to `COc1ccc2[nH]cc(CCNC(C)=O)c2c1`, the Potency result in [1], in test [2], in test [3], in test [4], in [5] and in test [7] was “inactive” each time. Further, in test [6], the compound was called inactive.

`Cc1ccccc1N1C(=O)c2cc(S(N)(=O)=O)c(Cl)cc2NC1C` (stereo unspecified): the Potency entry in [1], in test [2], in [3], in [4] and in test [5] was “inactive” each time. Moreover, the outcome in test [6] was inactive.

Take `CCOC(=O)c1ncn2c1CN(C)C(=O)c1cc(F)ccc1-2`: the Potency entry in [1], in test [2], in test [3], in test [4] and in [5] was “inactive” throughout.

As for `CCC1(C)CC(=O)NC1=O` (stereo unspecified), the Potency result in test [1], in [2], in [3], in test [4] and in test [5] was “inactive” in each case.

Take `CC(C(=O)O)c1cccc(C(=O)c2ccccc2)c1` (stereo unspecified): the Potency result in [1], in test [2], in [4] and in test [5] was “inactive” each time. Besides, the result in test [6] was inactive.

Consider `O=C1N(c2ccccc2)c2ccccc2C1(Cc1ccncc1)Cc1ccncc1`, for which the Potency result in test [1], in [2], in test [3], in test [4], in [5] and in test [7] was “inactive” in each case. Also, the compound was called inactive in test [6].

`O=c1[nH]cc(F)c(=O)[nH]1`: the Potency result in [1], in test [2], in [3], in test [4], in test [5] and in test [7] was “inactive” in each case.

As for `COc1nc(C)nc(Cl)c1NC1=NCCN1`, the Potency entry in test [1], in [2], in test [3], in test [4], in test [5] and in test [7] was “inactive” throughout. For the same compound, the call in [6] was inactive.

Turning to `CN1C2CCC1CC(OC(=O)C(CO)c1ccccc1)C2` (stereo unspecified), the Potency entry in [1], in test [2], in test [3], in [4] and in test [5] was “inactive” throughout. For the same compound, the outcome in [6] was inactive.

Consider `O=C(C1CCCCC1)N1CC(=O)N2CCc3ccccc3C2C1` (stereo unspecified), for which the Potency entry in test [1], in [2], in test [3], in test [4] and in test [5] was “inactive” in each case. For the same compound, the outcome in test [6] was inactive.

For the origin of these results see PubChem BioAssay (NCATS).
